ALOX12 inh = Primary qHTS assay for inhibitors of human arachidonate 12S-lipoxygenase (ALOX12): Round 2; purified 12hLO, xylenol orange hydroperoxide absorbance; Potency, µM (titrated, usually from 108 µM), without a hit: at the top dose activity change, negative = inhibition, actives largely listed as inhibitors; 1.1% of 580,000 active; also: potency is read from the fitted curve at half-maximal effect; % is scaled to controls: 0 for no effect and ±100 for the full control effect
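Hydroperoxide product was detected by ferrous iron/xylenol orange as the 573 to 405 nm absorbance ratio. Arachidonic acid at 40 uM (final) was turned over for 30 min at room temperature by 150 nM human 12hLO, pH 7.0 Hepes buffer, after 15 min compound preincubation.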
A549 tox = Nrf2 qHTS screen for inhibitors: counterscreen for cytotoxicity | A549 ARE-Fluc cells, CellTiter-Fluor viability, 18-24 h | Potency, µM (doses to about 46 µM), for the others: top-dose activity change, negative = cytotoxicity, actives largely listed as inhibitors | 0.16% of 390,000 active; also: potency is read from the fitted curve at half-maximal effect; % is scaled to controls: 0 for no effect and ±100 for the full control effect
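A549 ARE_Fluc cells in 5% FBS OPTI-MEM were exposed to compounds in concentration-response for 18-24 h at 37 deg C. Viability was read by CellTiter-Fluor fluorescence (Ex 405/Em 525) after 30 min, before the luciferase read.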
Nrf2 inh = Nrf2 qHTS screen for inhibitors | A549 ARE-Fluc reporter, luciferase luminescence, 18-24 h | Potency, µM (top dose mostly 46 µM), for inactives: top-dose activity change, negative = inhibition, actives largely listed as inhibitors | 2.1% of 360,000 active | AID 504444, 2011; also: potency is read from the fitted curve at half-maximal effect; % is scaled to controls: 0 for no effect and ±100 for the full control effect; nearly all actives have a fitted effect of over 60% in size
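Two sequential reads on A549 ARE_Fluc cells exposed to compound for 18-24 h: a CellTiter-Fluor fluorescence read for viability, then a luciferase luminescence read for Nrf2/ARE activity.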
Nrf2 activator = qHTS of Nrf2 Activators; AREc32 ARE-luciferase reporter (MCF7-derived line), luminescence, 24 h; Potency, µM (series often up to 46.1 µM), for the others: top-dose activation, hits mostly activators; 0.31% of 410,000 active; AID 624171, 2012; also: potency is read from the fitted curve at half-maximal effect; % of control where 0% means no effect; nearly all actives have a fitted effect of over 65% in size
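Luminescent ARE reporter assay in AREc32_Fluc cells: overnight plating at 37 deg C, 24 hr compound incubation, Steady-Glo added, 30 min RT before reading.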
LDHA inh = qHTS assay for inhibitors of human lactate dehydrogenase | purified LDHA, NADH/diaphorase-resazurin fluorescence; hits give low values | activity change, % (values are at about 110 or 230 µM) | 0.15% of 480,000 active; in the data active = activity change below about -30%; inconclusive = mostly about -25% to -30%;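 also: plate controls were DMSO wells for no effect and wells without enzyme for full effect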
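Remaining NADH was detected by diaphorase (0.133 mg/mL) converting 37 µM resazurin to fluorescent resorufin, read at 0 and 20 minutes. The preceding 5-minute room-temperature reaction used 2 nM LDHA, 0.2 mM sodium pyruvate and 0.06 mM NADH at pH 7.4.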
ERG-DNA inh = qHTS for Small Molecule Inhibitors of the ERG Ets/DNA interaction. Transcriptional regulator ERG (Homo sapiens), P11308. fluorescence polarization, His-ERG Ets domain / labelled DNA. Potency, µM (doses to about 76.9 µM), inactives show at the top dose FP activity, negative = inhibition, hits mostly inhibitors. 0.028% of 370,000 active. AID 624246, 2012; active = well fitted inhibition curve with a large enough effect in the polarisation, with a control signal flat; inconclusive = small, poorly fitted or top-dose-only effect, or effect the other way, or a change in a side signal; inactive = no such curve, though single readings can be large or run the other way; the % refers to the polarisation;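 also: polarization taken with two DNA probes labelled with fluorescein and Texas red; potency is read from the fitted curve at half-maximal effect; % of control where 0% means no effect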
Target sequence (P11308 whole entry, looked up, the tested form may be a part): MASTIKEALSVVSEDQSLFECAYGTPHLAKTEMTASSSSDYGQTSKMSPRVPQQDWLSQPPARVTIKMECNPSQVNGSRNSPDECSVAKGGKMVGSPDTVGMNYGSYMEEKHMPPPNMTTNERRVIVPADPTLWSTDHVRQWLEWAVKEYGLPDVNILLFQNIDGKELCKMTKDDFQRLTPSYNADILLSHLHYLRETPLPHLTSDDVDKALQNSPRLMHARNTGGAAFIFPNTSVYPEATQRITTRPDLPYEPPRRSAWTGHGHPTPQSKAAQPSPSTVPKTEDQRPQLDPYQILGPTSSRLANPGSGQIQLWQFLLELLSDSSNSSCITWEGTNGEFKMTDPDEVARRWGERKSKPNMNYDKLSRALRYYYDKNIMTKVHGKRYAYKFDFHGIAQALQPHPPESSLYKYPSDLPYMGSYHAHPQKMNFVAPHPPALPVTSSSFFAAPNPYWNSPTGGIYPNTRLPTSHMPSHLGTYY
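His-tagged ERG Ets domain (1 uM in the protein solution; 300mM KCl, 50mM Tris-HCl, 1mM EDTA, 1mM DTT, pH 7.5) received compound, then a probe mix of 5 nM fluorescein-DNA and 100nM Texas-615-DNA. Fluorescence polarization was read for both dyes.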
* = called active by the depositor; ! = repeats disagree; [ ] = another dose, or the depositor's remark. Shown are actives, neighbours in structure and some others; about 2.7% of the full set was active somewhere. Unless noted, calls follow the shape of the dose curve; as a rule, active = well fitted curve in the direction sought with a large enough effect; inconclusive = small, poorly fitted or top-dose-only effect, or another doubt; inactive = no such curve, though single readings can be large; an effect the other way counts as inactive or inconclusive.

`CC(=O)Nc1ccc(Nc2cc(C(C)C)nc3c(-c4ccccc4)cnn23)cc1` gave ALOX12 inh 12% and LDHA inh -16.
`O=C1NC(=S)S/C1=C\c1cc2ccccc2nc1N1CCCCC1` gave ALOX12 inh -84%, A549 tox -28%, Nrf2 inh 21µM*, Nrf2 activator -1%, LDHA inh 0 and ERG-DNA inh 2%.
FC(F)(F)c1ccccc1-c1cncnc1Nc1ccccc1 was read as ALOX12 inh 25µM*.
For O=C(/C=C\Nc1cccc(F)c1)c1cccs1 the results were ALOX12 inh 1%, A549 tox -6%, Nrf2 inh inconclusive, Nrf2 activator 4µM*, LDHA inh -3 and ERG-DNA inh 5%.
For Cc1ccc(C(=O)Nc2nc3nc(C)cc(=O)n3[nH]2)cc1 the results were ALOX12 inh 0%, A549 tox -1%, Nrf2 inh 5%, Nrf2 activator -1%, LDHA inh -70* and ERG-DNA inh 3%.
For COc1cccc(C(=O)/C(=C/c2ccco2)c2nc3ccccc3o2)c1 the results were ALOX12 inh 40µM* and LDHA inh -8.
Cc1nc2cc(-c3cccc(F)c3)nn2c(C)c1CCC(=O)NC(C)c1ccccc1 (stereo not drawn) was read as ALOX12 inh -15%, A549 tox -8%, Nrf2 inh 3.7µM*, Nrf2 activator 6%, LDHA inh -11 and ERG-DNA inh inconclusive.
`CC(C)Cc1ccc(S(=O)(=O)Nc2ccc3[nH]c(=O)[nH]c3c2)cc1` gave ALOX12 inh -9%, A549 tox 0%, Nrf2 inh 18µM*, Nrf2 activator 1%, LDHA inh 1 and ERG-DNA inh 3%.
Screening O=C(Cc1ccc(-c2csc(Nc3ccc(F)cc3)n2)s1)N1CCOCC1 returned ALOX12 inh 32µM* and LDHA inh 17.
`CC(C)(C)c1ccc(O)c(/C=N\O)c1` gave ALOX12 inh 0%, A549 tox -1%, Nrf2 inh -7%, Nrf2 activator 3%, LDHA inh -7 and ERG-DNA inh -1%.
`CC1CCCN(CCCOc2ccc(Br)cc2Cl)C1` (stereo not drawn) gave ALOX12 inh 1.1µM*, A549 tox 2%, Nrf2 inh inconclusive, Nrf2 activator 5%, LDHA inh -20 and ERG-DNA inh 5%.
`CCOc1ccccc1N1CCN(C(=O)c2cc(-c3cc(OC)ccc3OC)nc3ccccc23)CC1` gave A549 tox -7%, Nrf2 inh 21µM*, Nrf2 activator 3%, LDHA inh -7 and ERG-DNA inh -7%.
CC(=O)N1c2ccc(S(=O)(=O)N3CCC(C(=O)N4CC(C)CC(C)C4)CC3)cc2CC1C (stereo not drawn) was read as ALOX12 inh 0%, A549 tox 2%, Nrf2 inh 1%, Nrf2 activator 0%, LDHA inh -5 and ERG-DNA inh -9%.
O=C(c1ccc(Cl)cc1)N1CC2(CCN(C3COC3)C2)Cc2ccccc21 (stereo not drawn) was read as ALOX12 inh 40µM*.
CC(C)(C)NC(=O)C[C@H]1C[C@H](C(=O)N2CCCCC2)[C@@]2(C)c3[nH]c4ccc(Cl)cc4c3CCN2C1=O was read as ALOX12 inh -7%, A549 tox inconclusive, Nrf2 inh 16µM*, Nrf2 activator 0%, LDHA inh 1 and ERG-DNA inh 15%.
`CN1N/C(=C\c2ccccc2)N=C2C(=O)N(C)C(=O)N=C21` gave A549 tox 5.8µM*, Nrf2 inh inconclusive and LDHA inh 24.
Screening C/C(CS(=O)(=O)c1ccccc1)=N\O returned ALOX12 inh 4%, A549 tox 0%, Nrf2 inh -13%, Nrf2 activator 0%, LDHA inh -5 and ERG-DNA inh -4%.
For CCCCC1Cc2[nH]c(=S)[nH]c(=O)c2C(c2ccc(C(C)C)cc2)O1 (stereo not drawn) the results were ALOX12 inh 40µM*, Nrf2 activator 3% and LDHA inh 2.
`CCOc1cc2c(cc1NC(=O)c1ccc(C)c(OC)c1)OC(C)C2` (stereo not drawn) gave ALOX12 inh 62% and LDHA inh 1.
For Cc1nn(-c2ccc(F)cc2)c(-n2cccc2)c1C(=O)N1CCc2ccccc2C1 the results were ALOX12 inh inconclusive and LDHA inh 4.
`CC(C)(C)c1ccc(NC(=O)N2CCN(c3ccc([N+](=O)[O-])cn3)CC2)cc1` gave ALOX12 inh -8%, A549 tox -8%, Nrf2 inh 13µM*, Nrf2 activator 4%, LDHA inh -6 and ERG-DNA inh 0%.
For O=C(Nc1nc2ccccc2s1)c1ccc([N+](=O)[O-])o1 the results were ALOX12 inh -6%, A549 tox -5%, Nrf2 inh inconclusive, Nrf2 activator 3.5µM*, LDHA inh -5 and ERG-DNA inh -1%.
Screening CCOC(=O)c1cc(-c2ccccc2)sc1NC(=S)Nc1cccc(C)n1 returned ALOX12 inh 20µM*, A549 tox 5%, Nrf2 inh -13%, Nrf2 activator 2%, LDHA inh -8 and ERG-DNA inh 2%.
`COc1cc(/C=C/C2=Nc3ccccc3SC(C)(C)C2)ccc1O` gave ALOX12 inh 16µM* and LDHA inh 18.
Cc1cccc(Cn2c(SCc3ccc(C(=O)N4CCCCCC4)cc3)nc3ccncc32)c1 was read as ALOX12 inh -12%, A549 tox 0%, Nrf2 inh 23µM*, Nrf2 activator -1%, LDHA inh 5 and ERG-DNA inh 6%.
Screening COc1cccc(Cn2nnc3c(=O)[nH]c(C4CCN(C(=O)c5ccccc5)CC4)nc32)c1 returned ALOX12 inh -3% and LDHA inh 1.
Oc1ccccc1-c1cc(-c2cccnc2)c2cncn2c1 was read as ALOX12 inh 7%[176 µM].
`Cc1nn(C)c(N)c1[N+](=O)[O-]` gave ALOX12 inh 0%, A549 tox -4%, Nrf2 inh 0%, Nrf2 activator 0%, LDHA inh 0 and ERG-DNA inh -2%.

Screening data: PubChem BioAssay, National Center for Advancing Translational Sciences (NCATS)
